Values joined by “and” are separate entries in the source; they are usually repeats but may differ in a detail not shown here. Identical values can stand only once. Inconclusive results are not listed. Active and inactive are the calls of the source. Calls come from the whole dose curve; as a rule, active = well fitted curve in the direction sought with a large enough effect in the repeat runs; inconclusive = weak or mixed curves; inactive = no such curve, though single readings can be large; an effect the other way counts as inactive or inconclusive.

This passage reports outcome, Potency and max response results from PubChem BioAssay (Tox21).

Experiment [1] is described as follows: qHTS RealTime-Glo MT Cell Viability Assay in HepG2 cells - 40 hour (AID 1224870). Note: nearly all actives have a fitted effect of over 50% in size. Put shortly:
(§1)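 HepG2 cells (600/well) mixed with RealTime-Glo MT reagent, settled 5 h at 37 C/5% CO2 before compound addition. Nonlytic NanoLuc luminescence from viable-cell prosubstrate reduction read repeatedly during 40 h treatment at 37 C.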

Experiment [2] in a line: A CellTox Green Cytotoxicity Assay to monitor cytotoxicity in HEK293 cells - 40 hour (AID 1224871). Note: nearly all actives have a fitted effect of over 45% in size. Put shortly:
(§2)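 Fluorescence intensity, read at 0, 8, 16, 24, 32 and 40 h of compound treatment, reflected dye binding to DNA of dead HEK293 cells; compounds (23 nL, DMSO) were added 5 h after plating cells with reagent.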

The nature of experiment [3]: qHTS RealTime-Glo MT Cell Viability Assay in HEK293 cells - 16 hour (AID 1224872). Note: top concentration of the series differs between compounds; nearly all actives have a fitted effect of over 50% in size. In short, it runs like this: (§3)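 HEK293 cells were seeded at 600 cells/well together with NanoLuc luciferase and cell-permeant prosubstrate, preincubated 5 h at 37 C/5% CO2, then given compound in DMSO by pintool. Luminescence from viable-cell prosubstrate reduction was read repeatedly over 40 h.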

Experiment [4] in a line: qHTS RealTime-Glo MT Cell Viability Assay in HepG2 cells - 8 hour (AID 1224873). Note: nearly all actives have a fitted effect of over 55% in size. Put shortly:
as §1
Background: qHTS replaces the single test concentration by a dilution series.

A short description of experiment [5]: qHTS RealTime-Glo MT Cell Viability Assay in HEK293 cells - 40 hour (AID 1224874). Note: nearly all actives have a fitted effect of over 50% in size. The note with it: RealTime-Glo luminescence; max response: hits give low values. In short, it runs like this:
(§4)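 Viable HEK293 cells reduce a cell-permeant prosubstrate; the product diffuses out and is consumed by NanoLuc in the medium to give light. Compounds went in after a 5 h incubation and plates were read over the treatment course.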

A short description of experiment [6]: A CellTox Green Cytotoxicity Assay to monitor cytotoxicity in HEK293 cells - 24 hour (AID 1224875). Note: series mostly up to about 77 µM; nearly all actives have a fitted effect of over 45% in size. In short, it runs like this: as §2
Experiment [7] is described as follows: A CellTox Green Cytotoxicity Assay to monitor cytotoxicity in HepG2 cells - 16 hour (AID 1224876). Note: nearly all actives have a fitted effect of over 45% in size. Put shortly: (§5)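 Using 1536-well format, dye-containing HepG2 suspension was seeded, allowed 5 h at 37 C/5% CO2, dosed by pintool with compounds, positive and negative controls, and imaged for fluorescence across 40 h.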
Experiment [8] is described as follows: qHTS RealTime-Glo MT Cell Viability Assay in HepG2 cells - 32 hour (AID 1224877). Note: nearly all actives have a fitted effect of over 55% in size. In short, it runs like this: (§6)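 HepG2 cells were seeded at 600 cells/well together with NanoLuc luciferase and a cell-permeant prosubstrate, preincubated 5 h at 37 C/5% CO2, then pin-dosed with compounds in DMSO. Nonlytic luminescence from viable cells was read at each time point.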

Experiment [9] is described as follows: A CellTox Green Cytotoxicity Assay to monitor cytotoxicity in HepG2 cells - 24 hour (AID 1224878). Note: nearly all actives have a fitted effect of over 45% in size. Put shortly: as §5
Experiment [10] in a line: A CellTox Green Cytotoxicity Assay to monitor cytotoxicity in HepG2 cells - 40 hour (AID 1224879). Note: nearly all actives have a fitted effect of over 40% in size. In short, it runs like this:
as §5

Experiment [11] is described as follows: A CellTox Green Cytotoxicity Assay to monitor cytotoxicity in HEK293 cells - 32 hour (AID 1224881). Note: nearly all actives have a fitted effect of over 40% in size. Put shortly: as §2
The nature of experiment [12]: A CellTox Green Cytotoxicity Assay to monitor cytotoxicity in HepG2 cells - 0 hour (AID 1224882). Note: nearly all actives have a fitted effect of over 35% in size. In short, it runs like this: as §5
Experiment [13] is described as follows: A CellTox Green Cytotoxicity Assay to monitor cytotoxicity in HepG2 cells - 32 hour (AID 1224883). Note: nearly all actives have a fitted effect of over 50% in size. Put shortly: as §5
A short description of experiment [14]: A CellTox Green Cytotoxicity Assay to monitor cytotoxicity in HEK293 cells - 8 hour (AID 1224884). Note: nearly all actives have a fitted effect of over 35% in size. Put shortly: as §2
Experiment [15] can be described thus: qHTS RealTime-Glo MT Cell Viability Assay in HepG2 cells - 16 hour (AID 1224885). Note: nearly all actives have a fitted effect of over 50% in size. In short, it runs like this:
as §6

Experiment [16] is described as follows: qHTS RealTime-Glo MT Cell Viability Assay in HEK293 cells - 24 hour (AID 1224886). Put shortly: as §3
Experiment [17] is described as follows: qHTS RealTime-Glo MT Cell Viability Assay in HEK293 cells - 8 hour (AID 1224887). In short, it runs like this: as §4
Experiment [18] in a line: A CellTox Green Cytotoxicity Assay to monitor cytotoxicity in HEK293 cells - 16 hour (AID 1224888). Note: nearly all actives have a fitted effect of over 35% in size. Put shortly: as §2
Experiment [19] can be described thus: qHTS RealTime-Glo MT Cell Viability Assay in HepG2 cells - 0 hour (AID 1224889). Note: nearly all actives have a fitted effect of over 50% in size. Note: potency is the fitted concentration of half-maximal effect. In short, it runs like this:
as §6

Experiment [20] can be described thus: qHTS RealTime-Glo MT Cell Viability Assay in HEK293 cells - 0 hour (AID 1224880). Note: nearly all actives have a fitted effect of over 45% in size. Note: potency is the fitted concentration of half-maximal effect. Put shortly:
as §4
% is set by controls: 0 for no effect and ±100 for the full control effect.

Regarding `CCCCOCCOCCSC#N`, the outcome in experiment [1], in [4] and in experiment [8] was inactive. Also, the Potency entry in experiment [2], in experiment [3], in experiment [6], in experiment [7], in [9] and in [10] was “inactive” in each case. The Potency result in experiment [11], in experiment [12], in [13], in experiment [14], in experiment [15] and in experiment [16] was “inactive” in each case. Moreover, the Potency result in [17], in experiment [18] and in experiment [19] was “inactive” each time. The max response in experiment [5] was 7.99% (inactive) and 2.19% (inactive).
For `COc1cc(C=O)ccc1O`, the call in experiment [1], in [4] and in experiment [8] was inactive. The Potency result in experiment [2], in experiment [3], in experiment [6], in experiment [7], in [9] and in experiment [10] was “inactive” throughout. For the same compound, the Potency entry in [20], in experiment [11], in experiment [12], in [13], in [14] and in [15] was “inactive” throughout. Moreover, the Potency entry in experiment [16], in experiment [17], in experiment [18] and in [19] was “inactive” in each case. Further, the max response in [5] was 0.342% (inactive) and 3.21% (inactive) and 2.85% (inactive).
With `N[C@@H](Cc1c[nH]c2ccccc12)C(=O)O`, the call in [1], in experiment [4] and in experiment [8] was inactive. Moreover, the Potency entry in experiment [2], in experiment [3], in experiment [6], in [7], in experiment [9] and in experiment [10] was “inactive” in each case. Moreover, the Potency entry in experiment [20], in [11], in experiment [12], in experiment [13], in experiment [14] and in [15] was “inactive” throughout. The Potency result in experiment [16], in [17], in experiment [18] and in experiment [19] was “inactive” each time. In [5], the max response is 11.5% (inactive).
Regarding `CCCCNC(=O)NS(=O)(=O)c1ccc(N)cc1`, the compound was called inactive in [1], in experiment [4] and in experiment [8]. The Potency entry in experiment [2], in experiment [3], in experiment [6], in [7], in [9] and in experiment [10] was “inactive” throughout. For the same compound, the Potency entry in [20], in experiment [11], in [12], in experiment [13], in experiment [14] and in [15] was “inactive” throughout. Moreover, the Potency entry in experiment [16], in experiment [17], in [18] and in experiment [19] was “inactive” throughout. Besides, the max response in experiment [5] is 3.02% (inactive) and 10% (inactive).
`Oc1cccc(O)c1`: the compound was classed as inactive in [1], in [4] and in experiment [8]. Moreover, the Potency result in experiment [2], in experiment [3], in experiment [6], in [7], in experiment [9] and in experiment [10] was “inactive” throughout. Besides, the Potency result in experiment [20], in experiment [11], in experiment [12], in experiment [13], in [14] and in [15] was “inactive” each time. Besides, the Potency entry in experiment [16], in experiment [17], in experiment [18] and in experiment [19] was “inactive” in each case. The max response in experiment [5] is -0.181% (inactive) and -6.38% (inactive) and 1.58% (inactive).
Consider `N[C@@H](Cc1c[nH]c2ccc(O)cc12)C(=O)O`, for which the result in [1], in [4] and in experiment [8] was inactive. The Potency entry in [2], in [3], in [6], in [7], in experiment [9] and in experiment [10] was “inactive” throughout. Also, the Potency result in [20], in [11], in [12], in [13], in [14] and in experiment [15] was “inactive” each time. Moreover, the Potency result in [16], in [17], in experiment [18] and in experiment [19] was “inactive” each time. In addition, the max response in [5] is 3.87% (inactive) and 1.98% (inactive).
With `CC(=O)c1ccc(S(=O)(=O)NC(=O)NC2CCCCC2)cc1`, the compound was classed as inactive in experiment [1] and in experiment [8]. For the same compound, the Potency result in experiment [2], in [3], in experiment [6], in [7], in experiment [9] and in experiment [10] was “inactive” in each case. The Potency result in experiment [20], in experiment [12], in experiment [13], in experiment [14], in experiment [15] and in experiment [16] was “inactive” in each case. The Potency result in experiment [17], in experiment [18] and in experiment [19] was “inactive” in each case. In experiment [5], the max response was 0.507% (inactive) and 8.7% (inactive) and 3.73% (inactive).
On to `Nc1cccc(N)c1`, for which the outcome in experiment [1], in experiment [4] and in experiment [8] was inactive. Further, the Potency entry in [2], in [3], in experiment [7], in experiment [9], in experiment [10] and in experiment [12] was “inactive” throughout. Moreover, the Potency entry in [13], in experiment [14], in experiment [15], in experiment [17], in experiment [18] and in experiment [19] was “inactive” in each case. Further, in experiment [5], the max response is 6.95% (inactive) and 5.34% (inactive) and 0.651% (inactive).
On to `C=C(C)C(N)=O`, for which the result in experiment [1], in experiment [4] and in experiment [8] was inactive. In addition, the Potency result in [2], in experiment [3], in experiment [7], in experiment [9], in [10] and in experiment [11] was “inactive” in each case. Also, the Potency result in [12], in experiment [13], in experiment [14], in [15], in [17] and in experiment [18] was “inactive” in each case. Moreover, in experiment [19], the Potency result was “inactive”. In addition, the max response in experiment [5] is 4.84% (inactive) and 13.1% (inactive).
Take `C[C@]12C[C@H](O)[C@H]3[C@@H](CCC4=CC(=O)CC[C@@]43C)[C@@H]1CC[C@@H]2C(=O)CO`: the outcome in experiment [1] and in [8] was inactive. Moreover, the Potency result in experiment [2], in [3], in experiment [6], in [7], in experiment [9] and in [10] was “inactive” throughout. For the same compound, the Potency entry in experiment [12], in experiment [13], in experiment [14], in experiment [15], in [16] and in [17] was “inactive” each time. Also, the Potency result in [18] is “inactive”. In addition, the max response in experiment [5] was -9.57% (inactive). Also, the Potency in experiment [20] was 13.8 µM (active); in experiment [19], 9.79 µM (active) and 3.47 µM (active) and 9.52 µM (active).
With `NC(=O)c1ccc([N+](=O)[O-])cc1Cl`, the outcome in [1], in [4] and in experiment [8] was inactive. For the same compound, the Potency result in experiment [2], in experiment [3], in [7], in [9], in experiment [10] and in experiment [12] was “inactive” throughout. The Potency result in experiment [13], in experiment [14], in experiment [15], in experiment [17], in experiment [18] and in experiment [19] was “inactive” throughout. Also, the max response in experiment [5] was -1.29% (inactive) and 1.15% (inactive).
In the case of `O=C(O)Cc1cccc2ccccc12`, the compound was classed as inactive in [1], in [4] and in experiment [8]. Further, the Potency entry in experiment [2], in [3], in [7], in experiment [9], in [10] and in experiment [20] was “inactive” throughout. The Potency entry in experiment [12], in experiment [13], in [14], in experiment [15], in experiment [16] and in [17] was “inactive” in each case. Further, the Potency result in [18] and in [19] was “inactive” throughout. In experiment [5], the max response is 0.279% (inactive) and 2.27% (inactive) and -0.352% (inactive).
